An excerpt weighted towards active compounds, which were near 8% of everything screened.
HT1080-NT tox: qHTS for induction of synthetic lethality in tumor cells producing 2HG: qHTS for the HT-1080-NT fibrosarcoma cell line; HT-1080-NT fibrosarcoma viability, CellTiter-Glo ATP luminescence, 48 h; Potency, µM (titrated, usually from 46.1 µM), inactives show top-dose activity, negative = less viability, usual class: cytotoxic; 360,000 compounds, 1.6% hits;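 note: NT is the 2HG producing partner of a matched IDH1 knockdown line; 0% = DMSO-treated cells and -100% = media-only wells without cells; nearly all actives have a fitted effect of over 55% in size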
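A 48-hour cytotoxicity screen used HT-1080-NT cells plated 2 hours before compound delivery. ATP-based CellTiter-Glo luminescence measured viability, normalized to DMSO and no-cell controls.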
SW480 rerep: A quantitative high throughput screen for small molecules that induce DNA re-replication in SW480 colon adenocarcinoma cells; AID 624297, 2012; 340,000 compounds, 1.8% hits; SW480 DNA re-replication, Hoechst DNA content imaging, 48 h; Potency, µM (series often up to 46.1 µM), for the others: at the top dose re-replication activation, usual class: activators; note: % of control where 0% means no effect; nearly all actives have a fitted effect of over 55% in size
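Hoechst fluorescence of nuclei (405 nm excitation, 500-530 nm emission) measured by plate-scanning imager after 48 hr compound exposure at 37 C; re-replication scored as increased number of nuclei with elevated intensity.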
MCF10A rerep: A quantitative high throughput screen for small molecules that induce DNA re-replication in MCF 10a normal breast cells; MCF 10A DNA re-replication, Hoechst nuclear intensity, 48 h; Potency, µM (doses to about 46.1 µM), for the others: top-dose activity, positive = re-replication, actives largely listed as activators; 350,000 compounds, 2.9% hits; AID 624296, 2012; note: % of control where 0% means no effect; nearly all actives have a fitted effect of over 50% in size
HT1080 IDH1KD tx: qHTS for induction of synthetic lethality in tumor cells producing 2HG: qHTS for the HT-1080-IDH1KD cell line | Potency, µM (top dose mostly 46.1 µM), inactives show at the top dose activity, negative = toxicity, most hits filed as cytotoxic | HT-1080 IDH1 knockdown viability, ATP luminescence, 48 h | 360,000 compounds, 2% hits;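 note: 0% = DMSO wells and -100% = cell-free medium wells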
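Knockdown cells (IDH1KD HT-1080) received compounds 2 h after plating at 750 cells/well and were kept 48 h at 37 °C in 5% FBS RPMI. A CellTiter-Glo luminescence read gave % activity for curve fitting.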
KB-3-1 cytotox: qHTS assay for MDR1-selective chemotherapeutics: Primary screen using the parental adenocarcinoma cell KB-3-1; KB-3-1 viability, CellTiter-Glo ATP luminescence, 72 h; Potency, µM (top dose mostly 46.1 µM), actives largely listed as cytotoxic; 400,000 compounds, 1.4% hits; AID 1347075, 2019; note: % is set by controls: 0 for no effect and ±100 for the full control effect; nearly all actives have a fitted effect of over 60% in size
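Using CellTiter-Glo luminescence, growth of non-resistant KB-3-1 adenocarcinoma cells is assessed 72 h after pin-tool compound addition at 37 °C. Normalized responses across the concentration series yield fitted curves.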
KB-V1 cytotox: qHTS assay for MDR1-selective chemotherapeutics: Primary screen using the drug-selected MDR subline cells KB-V1; 400,000 compounds, 3.4% hits; Potency, µM (highest dose often 46.1 µM), most hits filed as cytotoxic; AID 1347076, 2019; KB-V1 MDR cells viability, CellTiter-Glo, 72 h; note: % is set by controls: 0 for no effect and ±100 for the full control effect; nearly all actives have a fitted effect of over 60% in size
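KB-V1 MDR subline cells in DMEM (phenol-red free, 10% FBS) exposed to compounds in qHTS concentration series for 72 h at 37 degrees C. Viability read by CellTiter-Glo luminescence; concentration-effect curves fitted after normalization and correction.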
Numbers without * were called inactive; i = inactive; u = inconclusive; x = not tested or not shown. Calls come from the whole dose curve; as a rule, active = well fitted curve in the direction sought with a large enough effect; inconclusive = small, poorly fitted or top-dose-only effect, or another doubt; inactive = no such curve, though single readings can be large; an effect the other way counts as inactive or inconclusive. Potency is the fitted concentration of half-maximal effect.

SMILES	HT1080-NT tox	SW480 rerep	MCF10A rerep	HT1080 IDH1KD tx	KB-3-1 cytotox	KB-V1 cytotox
O=c1c(-c2nnc(SCc3ccc(Cl)cc3)o2)cccn1Cc1ccccc1	u	19%	17%	u	i	4.6µM*
COc1ccccc1-n1cc([C@@H]2C[C@H]3CN(c4ccccc4)C(=O)[C@]34CCCN24)cn1	u	8.2µM*	2.6µM*	5.8µM*	i	7.3µM*
CN1CCN(c2nc(-c3cccs3)cc(C(F)(F)F)n2)CC1	4%	9%	u	9%	i	16µM*
COC(=O)C1C2CC3c4[nH]c5cc(OC)ccc5c4CCN3CC2CC(OC)C1OC (stereo not drawn)	x	2%	22%	x	x	x
Cc1nnc(SCC(=O)N2CCc3ccccc3C2)n1-c1ccccc1	-3%	1%	-5%	1%	i	i
COC(=O)CNC(c1ccccc1)c1cc(Cl)ccc1NC(=O)c1cccc(Cl)c1 (stereo not drawn)	-3%	u	u	-29%	i	5.2µM*
CCOc1ccc(-n2nnnc2SCC(=O)c2ccccc2)cc1	u	u	4.1µM*	u	u	u
Cc1ccc(S(=O)(=O)c2cc3c(=O)n4ccccc4nc3n(C3CCCCC3)c2=N)cc1	-7%	3%	-2%	2%	i	i
CCOc1ccc(Nc2cc(C)nc3nc(Cc4ccc(Cl)cc4)nn23)cc1	x	x	x	x	i	i
O=C(C[C@H]1C(=O)N(C2CCCCC2)C[C@@H]1c1ccccc1)Nc1ccc(Br)cc1	-1%	x	x	0%	i	u
CC(=O)c1cccc(NC(=O)CSc2nc(=O)n(CCN3CCOCC3)c3c2CCCC3)c1	6%	-222%	14%	16%	i	i
O=C(c1n[nH]c2ccccc12)N1CCN(S(=O)(=O)c2ccccc2)CC1	14%	-28%	-1%	14%	i	i
Cc1cc(C)cc(NC(=O)c2cc(C)n(Cc3cccs3)c2C)c1	u	u	18µM*	u	i	i
Cc1cc(C)nc(N2CCCC(C(=O)NCCc3ccc(F)cc3)C2)n1 (stereo not drawn)	7%	-1%	3%	-11%	i	18µM*
O=C(O)c1ccc(NC(=S)NC(=O)c2cccc(COc3ccccc3)c2)cc1	-3%	-20%	-1%	-8%	i	i
Cc1cccc(OCCCC(=O)Nc2nnc(C3CCCO3)s2)c1C (stereo not drawn)	8%	-6%	11%	5%	i	i
C#CCn1c(=NC(=O)c2ccc(Cl)s2)sc2cccc(OC)c21	-1%	11%	18µM*	10%	i	i
C/C(=C\C(=O)c1ccc(F)cc1)Nc1ccc(N2CCOCC2)cc1	-3%	0%	0%	2%	i	21µM*
CC(=NNc1nc2ccccc2o1)c1cc2ccccc2cn1	u	13µM*	u	u	u	u
Clc1cccc(Cc2c(-c3ccco3)nc3ccc(Cl)cn23)c1	23µM*	x	x	18µM*	i	i
COc1ccc(/C=C/C(=O)Oc2cccc(/C=N/NC(=O)Cc3ccc(Br)cc3)c2)cc1	11%	u	u	18%	u	i
CCOc1ccccc1NC(=O)CN(CCc1ccccc1)S(=O)(=O)c1ccc(C)cc1	x	x	x	x	i	i

From PubChem
